About 4,300 (8.3%) of roughly 52,000 compounds were called active. The entries come from a sample that favours actives as a whole. Values without a mark were called inactive. No stated cut-off is given here; in the data, active means survival mostly below about 52% (no sharp cut-off); inactive means mostly above about 56%.

This assay has as its system DeltatarO mutant. Briefly: growth inhibition of S. aureus wild type versus tarO mutant, primary screen, teichoic acid synthesis inhibitors, RN4220, OD600 (AID 463173). As to conditions: OD600, 18 h, hits give low values, screened at 18.75 µg/mL (by protocol).
As to `CCc1ccc(S(=O)(=O)c2cn(CC)c3cc(N4CCCCC4)c(F)cc3c2=O)cc1`, the survival was 83%.
`CCCC(=O)NCCc1ccc(F)cc1`: the survival was 119%.
On to `COc1ccc(-c2noc(CSc3nnc(-c4ccncc4)n3-c3ccccc3)n2)cc1`, for which the survival was 70%.
Turning to `Oc1ccc(NCc2ccccc2OCc2ccccc2)cc1`, the survival was 61%.
Then `CCc1ccc(NC(=O)CC2C(=O)NCCN2C(=O)c2ccccc2OC)cc1` (stereo not drawn), with 109%.
With `CN(C)c1ccc(CNC(=O)CN(C)S(=O)(=O)c2ccc3c(c2)c(=O)n(C)c(=O)n3C)cc1` the figure was 97%.
Then `CCc1ccccc1NC(=O)c1nn(-c2ccc(C)cc2)c(=O)c2c1c1ccccc1n2C`, with 140%; and `COc1cccc(C(c2c(O)cc(C)n(Cc3ccco3)c2=O)N2CCC(C)CC2)c1` (stereo not drawn), with 74%; and `Cc1ccc(C)c(C(=O)N2CCC(c3nc4c(nnn4Cc4ccccc4)c(=O)[nH]3)CC2)c1`, with 39% (active).
As for `COc1ccc(OC)c(NC2=C(c3ccccc3)C(=O)c3ccccc32)c1`, the survival was 62%.
For the compound `COc1cccc(NC(=O)CC2NCCNC2=O)c1` (stereo not drawn), the survival is 84%.
As for `Cn1c(=O)n(C)c2cc(S(=O)(=O)Nc3ccccc3C(=O)O)ccc21`, the survival was 105%.
With `O=C(Cn1ncc2c3ccccc3n(Cc3ccccc3)c2c1=O)N1CCCCCC1` the figure was 82%.
As for `CCOc1ccc(CCNC(=O)c2cc3c(s2)-c2ccccc2OC3)cc1OCC`, the survival is 67%.
As for `COC(=O)c1c(NC(=O)CCCOc2cccc(C)c2)sc2c1CCC(C)C2` (stereo not drawn), the survival is 10% (active).
With `CCc1ccccc1NC(=O)CSc1nc2c(c(=O)[nH]1)CN(Cc1ccccc1OC)CC2`, the survival is 75%.
Consider `O=C(Nc1ccc(NC(=O)c2ccccc2F)cn1)c1ccco1`, for which the survival is 82%.
In the case of `CCOC(=O)c1ccc(NC(=O)Nc2cc3c(cc2N2CCCC2)n(C)c(=O)n3C)cc1`, the survival was 82%.
Then `COc1ccc(CCN2C(=O)c3[nH]nc(-c4ccccc4O)c3C2c2ccc(O)c(OC)c2)cc1` (stereo not drawn), with 30% (active); and `CC(=O)c1ccc(NC(=O)Cn2cc(S(=O)(=O)Cc3cccc(Cl)c3)c3ccccc32)cc1`, with 113%.
With `CN1C(=O)Cc2cc(S(=O)(=O)N3CCN(c4cccc(C(F)(F)F)c4)CC3)ccc21`, the survival was 116%.
Then `COC(=O)c1ccccc1NC(=O)c1cc(=O)c2ccc(C)c(C)c2o1`, with 72%; and `COc1ccc(OC)c(NC(=O)CCn2cnnn2)c1`, with 80%; and `Cc1cc(C)cc(NC(=O)C2CCC(CNS(=O)(=O)c3ccc4c(c3)C(C)(C)C(=O)N4C)CC2)c1` (stereo not drawn), with 102%.
With `O=S(=O)(Nc1ccc(Br)cc1F)c1ccc2nc(-c3ccccc3)[nH]c2c1` the figure was 72%; with `O=C(O)C(Cc1c[nH]c2ccccc12)Nc1ncnc2c1oc1ccccc12` (stereo not drawn), 76%; with `Cc1ccc(F)cc1NC(=O)CCc1c(C)nn(-c2ccc(N3CCCC3)nn2)c1C`, 78%.
With `Cc1cc(Cl)ccc1OCC(=O)N1CCC(c2nc3ccccc3o2)CC1` the figure was 54%; with `CCCOc1ccc(C2C3CN(CC)CC=C3C(C#N)=C(N)C2(C#N)C#N)cc1OC` (stereo not drawn), 0% (active).
For `Cc1cc(C)c2oc(C(=O)Nc3sc4c(c3C(=O)NCc3ccco3)CCCC4)cc(=O)c2c1`, the survival was 82%.
In the case of `CCC(=O)N1CCc2cc(Br)cc(S(=O)(=O)CCC(=O)NCc3ccc(F)cc3)c21`, the survival is 80%.
Then `COc1ccc(OC)c(Nc2nc3ccccc3nc2-n2nc(C)cc2C)c1`, with 16% (active).
As to `Cc1cccc(NC(=O)c2ccc3c(c2)CCN3S(=O)(=O)c2ccccc2)c1C`, the survival is 38% (active).
Then `CCn1cc(C(=O)O)c(=O)c2cc(F)c(N3CCN(C(=O)c4ccccc4F)CC3)cc21`, with 3% (active).
With `CCOC(=O)C1CCN(c2nc3c(S(=O)(=O)c4ccccc4)nnn3c3ccc(Cl)cc23)CC1`, the survival was 112%.
For `O=C1CCc2cc(S(=O)(=O)NC(C(=O)Nc3ccc(F)cc3)c3ccccc3)ccc2N1` (stereo not drawn), the survival was 100%.
With `CN(C)c1ccc(CNC(=O)C2CCN(S(=O)(=O)c3cn(C)cn3)CC2)cc1` the figure was 0% (active); with `CCOc1cc(C(=O)NCC(c2ccc(N(C)C)cc2)N2CCOCC2)cc(OCC)c1OCC` (stereo not drawn), 101%; with `OCc1nc2ccccc2n1Cc1ccccc1Cl`, 74%.
Turning to `Cc1ccc2c(CC(=O)Nc3ccc(S(=O)(=O)N4CCC(C)CC4)cc3)coc2c1`, the survival was 59%.
With `CCn1ccc2c(OCC(=O)Nc3ccc(OC)cc3OC)cccc2c1=O` the figure was 20% (active).
Consider `Cc1ccc(-c2csc(=Nc3ccccc3)n2Cc2ccc3c(c2)OCO3)cc1C`, for which the survival is 112%.
Turning to `Cc1nn(-c2nc3ccccc3[nH]2)c(N)c1-c1ccccc1`, the survival was 2% (active).
With `Cc1ccc(/C=C/c2onc(C)c2S(=O)(=O)N2CCC(C(=O)N3CCN(c4ccccc4F)CC3)CC2)cc1` the figure was 116%; with `CCn1nc(CCC(=O)O)c2ccccc2c1=O`, 80%.
Consider `CC1=C(C(=O)Nc2cccnc2)C(c2ccccc2Cl)n2nc(-c3ccccc3)nc2N1` (stereo not drawn), for which the survival was 74%.
As for `COc1ccc(C(=O)NCCn2cc(SCC(=O)Nc3ccc4c(c3)OCCO4)c3ccccc32)cc1`, the survival was 153%.
With `Cc1cn(C)c(CC(=O)NCc2ccccc2)c1C(=O)O` the figure was 85%; with `CCc1nc2nc(C)c(NS(=O)(=O)c3ccc(F)c(C)c3)c(=O)n2[nH]1`, 123%.
With `Cc1ccc(-n2nc(C(=O)N3CCC(C)CC3)c(=O)n(C)c2=O)cc1` the figure was 86%.
Then `COc1ccc(-c2nc3ccccc3s2)cc1NC(=O)c1ccccc1F`, with 151%; and `CCCC1CC(C)(/C(C)=N\NC(N)=S)OC1=O` (stereo not drawn), with 98%; and `O=C(CC1CCCCC1)Nc1ccccn1`, with 73%.
For `O=c1cc(-c2ccccc2)nc(SCc2nc(-c3ccccc3Cl)no2)[nH]1`, the survival was 69%.
Then `O=C(NCc1cccs1)c1ccc(Cn2c(SCc3ccc(F)cc3)nc3cccnc32)cc1`, with 84%; and `O=C(OC1CSc2nc3ccccc3n2C1)c1ccccc1Cl` (stereo not drawn), with 95%; and `Cc1ccc(NC(=O)CSc2nc3c(oc4ccccc43)c(=O)n2Cc2ccco2)cc1`, with 70%.
Then `O=C(c1ccccc1)n1nc(-c2ccco2)nc1NCc1cccs1`, with 81%; and `CCc1ccccc1NC(=O)NCc1ccc2c(c1)CCN2C(=O)c1ccccc1`, with 125%.
Then `Cc1cccc(NC(=O)c2ccc(-n3c(C)nnc3C)cc2)c1`, with 88%; and `CSc1cccc(Nc2cc(C(=O)NCCCN(Cc3ccccc3)C(C)C)c3ccccc3n2)c1`, with 88%; and `Cc1ccc(-c2ccc(=O)n(CC(=O)Nc3ccc(F)c(Cl)c3)n2)cc1C`, with 82%.
For the compound `CCCCN(C)CCNC(=O)c1cc2c(=O)n(C)c3ccccc3c2n1C`, the survival was 90%.
With `CC1=C(C(=O)Nc2ccc(C)cc2C)C(c2cc(Br)ccc2F)n2ncc(C(=O)Nc3ccc(C)cc3)c2N1` (stereo not drawn) the figure was 89%; with `CCCSc1ncc(Cl)c(C(=O)Nc2ccc(CC)cc2)n1`, 42% (active).
With `COc1ccc(-c2noc(CSc3nnc(C)n3-c3ccc(C)cc3)n2)cc1OC` the figure was 59%.
For the compound `CCOc1ccc(CCNC(=O)NCc2noc3ccc(C)cc23)cc1`, the survival was 74%.
With `Cn1c(CNc2nc(-c3ccccc3)cs2)nnc1SCC(=O)OC1CCCCC1` the figure was 73%; with `CCOc1ccccc1-c1nnc(SCc2ccc(Cl)cc2)o1`, -1% (active).
With `Cc1ccc(Nc2cc(C)c(C#N)c3nc4ccccc4n23)cc1Cl` the figure was 83%.
For `COC(=O)C1=C(N)OC2=C(C(=O)CCC2)C1c1ccc(OC)cc1` (stereo not drawn), the survival was 102%.
Then `COC(=O)c1c(NC(=O)COc2ccc(C(C)C)cc2)sc2c1CCCC2`, with 47%; and `Cc1ccccc1NC(=O)Nc1cccs1`, with 94%.
Then `Cc1nn2c(C)c(C(=O)NCc3cccc(Br)c3)cnc2c1-c1ccccc1`, with 66%; and `CCc1cccc(NC(=O)CCC(=O)N2CCSc3ccccc32)c1`, with 57%.
Then `Cc1cccc(-c2nnc(N(C(=O)C3CCC3)C(C)C)s2)c1`, with 113%; and `CCOc1ccc(-n2c(=O)c3c(C)c(C)sc3n(CC(=O)Nc3ccc(CC)cc3)c2=O)cc1`, with 46% (active); and `COC(=O)CSc1nc2cc3c(cc2cc1C#N)OCO3`, with 97%.
Turning to `CN(C)c1ccc(C(=O)Nc2c(C(=O)NC(C)(C)C)oc3ccccc23)cc1`, the survival is 57%.
As to `CCCCNC(=O)C1CCN(c2nc3ccccc3nc2C(F)(F)F)CC1`, the survival was 115%.
Turning to `CCOC(=O)c1ccccc1NC(=O)CSc1ncc(CO)n1Cc1ccc(C)cc1`, the survival is 77%.
As to `CCOC(=O)N1CCC(NC(=O)c2cnn(-c3cccc(Cl)c3C)c2C2CCN(C(=O)OC(C)(C)C)CC2)CC1`, the survival is 20% (active).
With `COc1ccc(C(=O)c2oc3ccccc3c2NC(=O)c2cc(=O)c3ccc(C)cc3o2)cc1Cl` the figure was 44% (active).
With `Cc1cc(NS(=O)(=O)c2ccc(NC(=O)COc3cc(C)c(Br)cc3C(C)C)cc2)no1` the figure was 13% (active); with `Cc1ccc2cccc(NC(=O)c3cccc4c(Cl)cccc34)c2n1`, 63%.
As for `Cc1ccc2c(c1)N(C(=O)N1CCC(C(=O)NCc3ccccc3F)CC1)CC(C)O2` (stereo not drawn), the survival is 79%.
Then `Cc1ccc(-c2noc(CCCC(=O)NCc3ccco3)n2)cc1`, with 53%.
As to `COc1ccc(C(=O)Nc2cccc(OCc3cc(=O)n4c5c(sc4n3)CCCC5)c2)cc1OC`, the survival is 53%.

Source of the values: PubChem BioAssay AID463173 (ICCB-Longwood Screening Facility, Harvard Medical School, 2010).
